“And” between values parts separate entries of the source, which are not always exact repeats. Equal entries are not always repeated. Some structures have more than one record in an assay (separate samples or runs), and their calls can disagree. The source made the active and inactive calls. The calls were made as follows: active = hit-call score of the fitted dose curve at least 0.9, where 1 is the maximum; inactive = score below 0.9.

The nature of this test: ATG_PPRE_CIS: Attagene CIS-FACTORIAL HepG2 Assay for human Peroxisome Proliferator-activated Response Element (PPRE) (AID 2282958). As to conditions: HepG2 PPRE cis-element reporter, Attagene transcription factor profiling; actives raise or lower the signal. As for the experimental part:
ATG_CIS is a cell-based, multiplexed-readout assay that uses HepG2, a human liver cell line, with measurements taken at 24 hours after chemical dosing in a 24-well plate.ATG_PPRE_CIS is one of 52 assay component(s) measured or calculated from the ATG_CIS assay. It is designed to make measurements of mRNA induction, a form of inducible reporter, as detected with fluorescence intensity signals by Reverse transcription polymerase chain reaction (RT-PCR) and Capillary electrophoresis technology.Data from the assay component ATG_PPRE_CIS was analyzed into 1 assay endpoint. This assay endpoint, ATG_PPRE_CIS, was analyzed with bidirectional fitting relative to DMSO as the negative control and baseline of activity. Using a type of inducible reporter, measures of mRNA for gain or loss-of-signal activity can be used to understand the reporter gene at the transcription factor-level as they relate to the gene PPARA and PPARD and PPARG. Furthermore, this assay endpoint can be referred to as a primary readout, because this assay has produced multiple assay endpoints where this one serves a reporter gene function. To generalize the intended target to other relatable targets, this assay endpoint is annotated to the nuclear receptor intended target family, where the subfamily is non-steroidal.
Human liver HepG2 cells are transiently transfected with multiple reporter transcription units (MRTUs) in 6-well plates using FuGene 6 reagent (Roche; 3 ml FuGene/1 mg DNA). The MRTU constructs are regulated by a cis-regulating element (promoter). […] A major difference between the CIS and TRANS system is that in CIS activities of endogenous TFs are measured, whereas the TRANS assay evaluates changes in activities of exogenous, chimeric NR-Gal4 proteins. […] At the end of 24 hour incubation, total RNA was isolated using TriZol reagent (Invitrogen). The isolated RNA is then reverse-transcribed using oligo(dT) primer and Mo-MLV reverse transcriptase (Invitrogen) with DNAse I (Ambion) treatment for 30 min. The one-tenth of the produced cDNA was amplified by PCR using Taq DNA polymerase (Invitrogen) and two reporter sequence-specific primers. The PCR products were fluorescently labeled by primer extension with 6-arboxyfluorescein (6-FAM) 5'-labeled reporter sequence-specific primer (2 min at 95 C, 20 s at 68 C and 10 min at 72 C) and these products were digested with 5U of HpaI (New England Biolabs) for 2h at 37 C. The fragments were purified using Qiaquick PCR columns (Qiagen), analyzed on an ABI 3130xL genetic analyzer (Applied Biosystems) with peak positions identified by using a set of X-rhodamine (ROX)-labeled MapMarker1000 molecular weight standards (BioVentures). The raw capillary electrophoresis data was processed using Attagraph software (Attagene).
`CCNS(=O)(=O)C(F)(F)C(F)(F)C(F)(F)C(F)(F)C(F)(F)C(F)(F)C(F)(F)C(F)(F)F`: the call was inactive; the half-maximal activity concentration (AC50) was 146 µM (active) and 29.8 µM (active).

With `Brc1ccc(Oc2ccccc2)cc1`, the compound was classed as inactive.

As for `OCCOCCO`, the compound was called inactive.

On to `COP(=S)(OC)SCN1C(=O)c2ccccc2C1=O`, for which the compound was classed as inactive.

On to `CCOC(=O)[C@]1(c2ccccc2)Oc2ccccc2[C@@H]1N`, for which the AC50 was 13.8 µM (active).

As to `CN(C)c1ccc(C(=O)c2ccc(N(C)C)cc2)cc1`, the compound was called inactive.

With `Cc1cc(N=Nc2ccccc2C)ccc1N`, the half-maximal activity concentration (AC50) is 26.4 µM (active).

As to `Clc1ccc(C(c2ccc(Cl)cc2)C(Cl)(Cl)Cl)cc1`, the result was inactive.

In the case of `CN(C)[C@@H]1C(=O)C(C(N)=O)=C(O)[C@@]2(O)C(=O)C3=C(O)c4c(O)cccc4[C@@](C)(O)[C@H]3C[C@@H]12`, the result was inactive.

On to `CCN(CC)N=O`, for which the outcome was inactive.

`N#CC(Br)(Br)C(N)=O`: the result was inactive.

On to `CCCCCCCCCCCCCN1CC(C)OC(C)C1` (stereo not given), for which the result was inactive.

With `CC(C)(O)c1cnn2c(-c3ccc(F)c(-c4c(F)cccc4C#N)c3)cnc2n1`, the compound was called inactive.

On to `Cn1cc(-c2ccccc2)c(=O)c(-c2cccc(C(F)(F)F)c2)c1`, for which the compound was called inactive.

Consider `Clc1ccc(Cl)c(Cl)c1`, for which the result was inactive.

In the case of `O=P(OCCCl)(OCCCl)OCCCl`, the call was inactive.

On to `Oc1ccccc1Cl`, for which the compound was classed as inactive.

As for `CCCCCCCCOC(=O)c1ccc(C(=O)OCCCCCCCC)c(C(=O)OCCCCCCCC)c1`, the compound was called inactive.

As for `COC(=O)Nc1nc2ccccc2[nH]1`, the compound was classed as inactive.

As for `CC(O)CCO` (stereo not given), the outcome was inactive.

`Nc1ccc(Cc2ccc(N)cc2)cc1`: the outcome was inactive.

For the compound `C1=Cc2cccc3cccc1c23`, the compound was called inactive.

Turning to `CCCCCCCCn1sccc1=O`, the compound was classed as inactive.

Consider `CO[C@@H]1[C@H](OC(=O)NC(=O)CCl)CC[C@]2(CO2)[C@H]1[C@@]1(C)O[C@@H]1CC=C(C)C`, for which the call was inactive.

Take `CNC(=O)Oc1cccc2c1OC(C)(C)C2`: the result was inactive.

On to `ClC1=C(Cl)[C@]2(Cl)[C@H]3[C@H]([C@@H]4C=C[C@H]3C4)[C@@]1(Cl)C2(Cl)Cl`, for which the compound was classed as inactive.

As for `Cc1ccc([N+](=O)[O-])cc1`, the compound was called inactive.

For the compound `C[C@]12C=CC3=C4CCC(=O)C=C4CC[C@H]3[C@@H]1CC[C@@H]2O`, the result was inactive and the half-maximal activity concentration (AC50) is 26.8 µM (active).

`CN(C)C(=O)Nc1ccc(Cl)cc1`: the result was inactive.

Regarding `O=[N+]([O-])C(Br)(CO)CO`, the outcome was inactive.

Turning to `OCCCl`, the call was inactive.

`N#CC(Br)Br`: the compound was classed as inactive.

`CC(C)(C)C(O)(CCc1ccc(Cl)cc1)Cn1cncn1` (stereo not given): the call was inactive.

`COC(=O)c1ccccc1N`: the call was inactive.

With `Nc1ccc(N=Nc2ccccc2)cc1`, the half-maximal activity concentration (AC50) was 77.9 µM (active).

Turning to `CCN(CC)CCO`, the call was inactive.

As for `CC(C)(C)OOC(=O)c1ccccc1`, the result was inactive.

With `OCCCBr`, the call was inactive.

The AC50 is the concentration giving half of the maximal activity seen.

The record behind these values is PubChem BioAssay (EPA / NIEHS).
